# Only some compounds are listed: those with a hit (about 3.4% of all), similar ones and a draw of the others.
# TEAD-YAP block: TEAD-YAP interaction inhibition; actives 1.4% (n = 640,000); HEK-TIYL cells, TEAD-Gal4/YAP UAS-luciferase luminescence; inhibition, % at 9.12 µM; in the data active means inhibition above about 32%;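 further: 0% = median of test compound wells and 100% = reference inhibitor wells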
# GPR151 activ: activators of human GPR151; Q8TDV0; PathHunter beta-arrestin GPR151 cells, luminescence; activation, % at 11.2 µM; actives 1% (n = 650,000); AID 1508602; in the data active means activation above about 4.9%;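 further: 0% = median of compound wells and 100% = cells with positive control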
# FBW7 activator: activators of human E3 ligase FBW7 | AlphaScreen FBW7–phospho-cyclin E peptide binding, activator screen | normalized activity (activation), % at 26.1 µM | actives 0.13% (n = 650,000) | AID 1259310; in the data active means normalized activity above about 1.9%;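 further: purified mutant Fbw7 with reduced substrate affinity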
# MITF inh: inhibitors of human MITF | O75030 | AlphaScreen MITF homodimerization, bead proximity signal | inhibition, % at 2.6 µM | actives 0.91% (n = 650,000) | AID 1259374; in the data active means inhibition above about 50%;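 further: 0% = vehicle wells with protein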
# Target sequence (O75030 whole entry, looked up): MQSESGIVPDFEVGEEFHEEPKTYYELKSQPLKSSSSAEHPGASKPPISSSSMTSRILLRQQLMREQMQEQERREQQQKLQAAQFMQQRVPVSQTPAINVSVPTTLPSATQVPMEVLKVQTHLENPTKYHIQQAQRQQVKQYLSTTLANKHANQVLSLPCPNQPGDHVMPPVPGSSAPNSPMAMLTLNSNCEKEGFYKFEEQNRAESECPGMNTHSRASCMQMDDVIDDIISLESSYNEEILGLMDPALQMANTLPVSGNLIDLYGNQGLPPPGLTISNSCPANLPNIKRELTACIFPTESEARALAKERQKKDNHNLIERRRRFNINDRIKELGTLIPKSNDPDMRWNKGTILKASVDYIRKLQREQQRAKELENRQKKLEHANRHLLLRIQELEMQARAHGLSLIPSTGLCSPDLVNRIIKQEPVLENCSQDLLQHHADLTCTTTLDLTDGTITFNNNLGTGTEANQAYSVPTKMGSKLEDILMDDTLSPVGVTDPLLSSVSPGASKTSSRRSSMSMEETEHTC
# * marks the source's active call; other numbers are inactive results.
SMILES,TEAD-YAP block,GPR151 activ,FBW7 activator,MITF inh
O=C1C(C=Nc2cccc(C(F)(F)F)c2)=C(O)c2ccccc21,70*,0,0,-10
CCOC(=O)C1=CN(C(C)C)C=C(C(=O)OCC)C1c1ccccc1Br,-4,0,2.0*,-6
O=C(/C=C/Nc1ccc(Br)cc1F)c1ccco1,43*,-2,0,-7
Cn1c(=NC(=O)c2cccc(N3C(=O)CCC3=O)c2)sc2cccc(F)c21,-20,3,0,-5
COc1ccc(C)cc1NC(=O)CNC(=O)c1nn(-c2ccc(OC)c(OC)c2)c(=O)c2ccccc12,35*,0,0,-5
O=C(N/N=C/c1cccc(O)c1)c1cccc([N+](=O)[O-])c1,-4,0,0,-9
CC(=O)N1CCOc2cc(S(=O)(=O)N3CCCc4ccccc43)ccc21,7,1,0,4
CC(C)n1cnc2c(Nc3ccc(N4CCOCC4)cc3)nc(-c3ccc(C(N)=O)cc3)nc21,32*,-1,0,2
O=C(CN1CCOCC1)Nc1ccc(-c2ccc(NC(=O)CN3CCOCC3)cc2)cc1,3,-1,0,6
Oc1ccc(O)c(/C=N\Nc2nnc3c(n2)[nH]c2ccccc23)c1,50*,2,0,22
CC(C)CN1CCN(Cc2cccc3nccnc23)CC1CCO (centres undefined),-5,0,0,-1
O=C(N/N=C/c1ccccc1[N+](=O)[O-])c1ccccc1[N+](=O)[O-],-46,-1,0,-4
Cc1ccc(CN2CCN(Cc3ccc4nonc4c3)CC2CCO)cc1 (centres undefined),-1,-1,0,11
Oc1ccc(CCNc2nc(Nc3ccc4ncccc4c3)nc3c2ncn3-c2ccsc2)cc1,56*,-1,0,2
Cc1cc(C)nc(-n2nc(C)cc2-c2ccccc2)n1,1,1,0,-13
COC(=O)COc1ccc(NC(=O)c2ccc(C(C)(C)C)cc2)cc1,43*,-1,0,-22
Cc1c(C(=O)OCCOC(C)C)[nH]c2c1C(=O)CC(C)(C)C2,-6,1,0,-4
Cc1ccc(Nc2c(Cl)c(Cl)nc(Cl)c2C(F)(F)F)cc1,67*,0,0,13
CCCOc1ccc(N2CCN(C(=O)COc3ccc(F)cc3)CC2)nn1,7,1,3.3*,-5
Cc1nc2c(c(C)nn2C(C)(C)C)c(C)c1CCC(=O)O,1,0,0,6
Cc1cccc(NC(=O)c2cc([N+](=O)[O-])ccc2NCCO)c1,-17,0,0,14
CC(C)C[C@H]1NC(=O)[C@@H]2C[C@H](NC(=O)c3cccc(F)c3F)CN2C1=O,-10,0,0,-2
O=C(Nc1nc2c(s1)CCCC2)c1cc(F)c(F)c(F)c1F,48*,3,0,1
COC(=O)c1ccc(C2Nn3c(C)nnc3SC2C(=O)Nc2cc(C)ccc2C)cc1 (centres undefined),5,-1,0,16
N#C/C=C1/N(C(=O)CCl)N=C(N2CCOCC2)N1c1ccccc1,2,1,0,4
SMILES,TEAD-YAP block,GPR151 activ,FBW7 activator,MITF inh
CC(C)(C)n1ncc2c(=O)n(Cc3ccccc3)cnc21,-9,0,0,6
O=C(/C=C/c1ccc(Cl)cc1Cl)Nc1ccccc1F,47*,-1,0,4
CC1Cc2cc(S(=O)(=O)CCC(=O)Nc3cccc(F)c3)ccc2N1C(=O)C1CC1 (centres undefined),8,1,0,-1
COc1ccc2cc3c(N)nn(C(=O)c4ccc(F)cc4)c3nc2c1,36*,1,0,11
CC(=O)N1CC(C)Sc2cc(S(=O)(=O)N3CCCCC3C)ccc21 (centres undefined),6,0,0,4
O=C(CCCNc1ccccc1)N/N=C/c1ccccc1O,6,-1,0,-5
CNS(=O)(=O)c1cccc(C(=O)OCC(=O)c2cc(C)n(Cc3cccs3)c2C)c1,58*,1,0,-7
CCn1c(SCC(=O)Nc2ccc(NC(=O)C(C)(C)C)cc2)nnc1-c1ccncc1,7,-1,0,-1
CCN1/C(=C/c2cccc[n+]2C)Sc2ccc(OC)cc21,84*,0,0,2
Clc1cccc(OCCn2cncn2)c1,-6,-1,0,-6
O=C(Nc1ccc([N+](=O)[O-])cc1)c1ccc2ccccc2n1,8,0,0,-10
c1n[nH]c(-c2ccc3cnc(Nc4ccc(-n5cnc(N6CCOCC6)n5)cc4)nc3c2)n1,65*,3,0,16
COc1cccc(-c2nc(COC(=O)c3[nH]c(C)c(C(C)=O)c3C)cs2)c1,44*,1,0,10
CC(=O)c1cc2c(cc1NC(=O)c1ccccc1)OCCO2,0,0,0,13
CCOc1ccc(N(C(C)C(=O)Nc2cc(C)ccc2OC)S(C)(=O)=O)cc1 (centres undefined),47*,0,0,-12
O=C1NC(=O)N(Cc2ccco2)C(=O)/C1=C\c1ccc(-c2ccc([N+](=O)[O-])cc2)o1,-6,0,0,75*
C=CCNc1nc(-c2c[nH]c3ccccc23)cs1,-5,1,1,-13
COc1cccc(Cn2c(NCc3ccco3)nc3c2c(=O)n(C)c(=O)n3C)c1,40*,1,0,8
COc1ccc2nc(C)cc(Nc3ccc(N4CCN(C)CC4)cc3)c2c1,77*,-1,0,4
Cn1cc(-c2ccc3cnc(Nc4ccc(-n5cnc(N6CCOCC6)n5)cc4)nc3n2)cn1,80*,0,0,13
CCOC(=O)C1(NC(=S)N2CCOCC2)Sc2cc(C)ccc2NC1=O (centres undefined),52*,1,0,-2
O=C(Nc1ccccn1)c1ccc(-c2ccccc2)cc1,75*,-3,0,3
CC(=O)Nc1ccc(Nc2cc(C)nc3c(C)cc(C)cc23)cc1,9,0,0,1
CCOC(=O)c1cnc2c(C)cc(Cl)cc2c1Nc1ccccc1OCC,4,0,0,5
COc1ccccc1-n1c(SCC(=O)Nc2nccs2)nnc1-c1ccncc1,62*,-2,0,10
SMILES,TEAD-YAP block,GPR151 activ,FBW7 activator,MITF inh
COc1cc(Nc2nccn3c(-c4ccc(Cl)cc4)cnc23)cc(OC)c1OC,17,-1,1,15
CC(=O)Nc1ccc(NC(=O)C2CCN(c3nc4ccccc4s3)CC2)cc1,36*,-2,0,43
Cc1cc(Cl)ccc1OCCn1cncn1,0,0,0,-1
Cc1nc(NCc2ccc3c(c2)OCO3)c2c(C)c(C)sc2n1,39*,2,0,6
O=S(=O)(c1ccc2nc(-c3cccs3)c(-c3cccs3)nc2c1)N1CCOCC1,0,-2,-1,36
Cc1c(S(=O)(=O)N2CCN(c3cccc(C(F)(F)F)c3)CC2)c(=O)n(C)c(=O)n1C,6,-2,1,22
CCCCN(CC)C(=O)c1c[nH]c2ccc(S(=O)(=O)N(C)c3ccc(Cl)cc3)cc2c1=O,-1,1,0,-4
O=C1C(N2CCCCC2)=C/C(=N/S(=O)(=O)c2ccccc2)c2ccccc21,-6,-2,0,13
Cc1ccc(NC2=CC(=O)CC(c3ccccc3)C2)cc1 (centres undefined),43*,-1,0,15
C=CCn1c(=NC(=O)C2=COCCO2)sc2cc(F)ccc21,-15,-1,1.9*,-2
